Assay results as given in PubChem BioAssay.
Results filed as inconclusive are left out. The source made the active and inactive calls.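 Rule for the calls, unless noted: active = viability loss from added drug above about 55%, and viability with drug at most 40%, in both replicates (limit read from the data, passing the limit was not always enough); inconclusive = both conditions met in only one replicate; inactive = neither replicate meets both conditions.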

Tests used:
[1] = Her2 expression decrease, cell viability multiplex – SKBR3 breast tumor cells, AlphaScreen, ATP viability, primary screen (AID 461;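 active = Her2 level under about 52% in both replicate screens, with viability over 70% of control, limit read from the data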;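 for Her2 level: lower value means less Her2 protein in the cells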;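 for viability: percent of carrier control wells set as 100% viability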); settings: SKBR3 Her2 protein level, 18-24 h, measured here: SKBR3 viability, ATP luminescence, at 10 µM
[2] = biological target: Receptor tyrosine-protein kinase erbB-2 (Homo sapiens) (UniProt P04626); experiment: as above; settings: 18-24 h, at 10 µM, stronger effect = lower value
Chain of Receptor tyrosine-protein kinase erbB-2 (Homo sapiens) (P04626 whole entry, looked up): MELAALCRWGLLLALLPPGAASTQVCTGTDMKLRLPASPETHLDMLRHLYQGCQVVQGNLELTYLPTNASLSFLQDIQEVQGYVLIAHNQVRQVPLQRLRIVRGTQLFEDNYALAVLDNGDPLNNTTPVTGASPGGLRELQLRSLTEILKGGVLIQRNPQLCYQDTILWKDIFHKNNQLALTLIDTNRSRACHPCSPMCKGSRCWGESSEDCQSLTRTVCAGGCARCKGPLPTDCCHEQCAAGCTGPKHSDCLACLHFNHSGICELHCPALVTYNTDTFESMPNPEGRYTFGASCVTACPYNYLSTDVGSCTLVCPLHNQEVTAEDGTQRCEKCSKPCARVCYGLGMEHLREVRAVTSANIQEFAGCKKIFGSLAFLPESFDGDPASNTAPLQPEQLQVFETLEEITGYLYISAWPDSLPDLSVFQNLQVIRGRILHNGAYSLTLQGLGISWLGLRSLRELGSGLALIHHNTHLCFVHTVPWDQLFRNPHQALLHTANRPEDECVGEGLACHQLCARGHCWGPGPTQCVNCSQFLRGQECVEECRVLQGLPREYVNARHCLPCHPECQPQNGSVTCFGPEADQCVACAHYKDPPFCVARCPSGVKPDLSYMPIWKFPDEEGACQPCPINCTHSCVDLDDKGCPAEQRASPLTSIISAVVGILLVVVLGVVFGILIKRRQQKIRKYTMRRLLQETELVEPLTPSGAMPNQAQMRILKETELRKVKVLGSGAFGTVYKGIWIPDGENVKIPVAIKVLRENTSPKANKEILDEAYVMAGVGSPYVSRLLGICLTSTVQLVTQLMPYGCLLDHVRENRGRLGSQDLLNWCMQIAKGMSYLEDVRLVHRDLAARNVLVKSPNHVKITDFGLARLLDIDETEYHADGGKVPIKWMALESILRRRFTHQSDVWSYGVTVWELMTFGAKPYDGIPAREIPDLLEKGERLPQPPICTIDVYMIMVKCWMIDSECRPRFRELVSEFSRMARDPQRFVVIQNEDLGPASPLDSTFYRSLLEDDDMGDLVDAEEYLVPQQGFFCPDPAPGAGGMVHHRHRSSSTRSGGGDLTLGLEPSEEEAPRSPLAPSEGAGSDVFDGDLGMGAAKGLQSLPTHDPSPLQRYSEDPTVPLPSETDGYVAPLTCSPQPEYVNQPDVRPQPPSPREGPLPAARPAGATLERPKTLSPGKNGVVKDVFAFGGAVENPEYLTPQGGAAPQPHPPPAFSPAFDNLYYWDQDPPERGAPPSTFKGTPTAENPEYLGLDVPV

[3] = reduced viability of SK-BR-3 breast cancer cells – cell-based, 24 h, human, pilot screen (AID 572;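 active = viability at or below 10% of carrier control in both of two separate runs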;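 note: compound exposure lasted between 18 and 24 h rather than exactly 24 h; 100% = carrier-treated control wells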); settings: SK-BR-3 viability, CellTiter-Glo luminescence, at 10 µM, stronger effect = lower value
[4] = H69AR cell proliferation blockers – human, duplicate replicates, primary screen (AID 580;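 active = viability at or under a set limit in both replicates, limit being median viability minus 3 SD, cut at about 48% in these data, passing the limit was not always enough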;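 note: 100% = mean luminescence of untreated wells and 0% = no signal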); settings: H69AR lung tumor cells viability, ATP luminescence, 72 h; at 10 µM; stronger effect = lower value
[5] = MRP1 drug-resistance reversers in H69AR cells – cell-based, doxorubicin co-treatment, pilot screen (AID 601); settings: CellTiter-Glo, 72 h, at 10 µM; for differential viability (reversal): stronger effect = higher value
[6] = yeast transport mutant growth inhibition pilot in 384-well plates, post-Golgi transport modulator project (AID 636; in the data active = inhibition above about 31%); settings: absorbance 615 nm, about 18 h, stronger effect = higher value
[7] = growth suppression of yeast trafficking mutant, preliminary HTS, modulators of trafficking downstream of Golgi apparatus project, 1536-format plate, OD 615 nm (AID 637; in the data active = inhibition above about 30%); settings: yeast transport mutant growth, absorbance 615 nm, 18 h; stronger effect = higher value
[8] = S. cerevisiae growth inhibition in permissive medium (OD615), pilot counter-assay for S. cerevisiae lifespan shortening project, permissive growth control (AID 705;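 active = growth inhibition above 25% in both replicates, a cutoff set 3 SD above the mean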); settings: OD615, 24 h, at 10 µM, stronger effect = higher value
[9] = S. cerevisiae growth inhibition in restrictive medium, OD615, pilot screen, restrictive growth control, yeast lifespan reduction project (AID 706;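 active = growth inhibition above a set limit, 3 SD over mean compound inhibition, in both replicates, cut at about 43% in these data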;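 note: modified DeaD lifespan yeast strain shifted to restrictive glucose medium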); settings: OD615, 48 h, at 10 µM, stronger effect = higher value
[10] = doxorubicin toxicity protection in MRP-1 cells – H69AR cells, CellTiter-Glo, duplicate, MRP-1 activator project, pilot screen (AID 807;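 active = viability increase at or above a cutoff of the median across tested compounds plus 3 SD, cut at about 8.5% in these data, passing the limit was not always enough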;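 note: compound pretreatment 18-22 h then 72 h combined with doxorubicin; 0% = doxorubicin alone and 100% = vehicle without doxorubicin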); settings: H69AR viability with doxorubicin, CellTiter-Glo luminescence; at 10 µM; stronger effect = higher value
[11] = viability of HCT116 without oncogenic beta-catenin – human colon tumor cells, pilot screen (AID 823;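 active = cell viability at or below a set limit in both duplicate runs, the limit being the all-compound median minus 4 SD, cut at about 23% in these data, passing the limit was not always enough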;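 note: 0% = wells killed by 20 µM Hyamine and 100% = untreated DMSO cell wells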); settings: HCT116 beta-catenin knockout viability, CellTiter-Glo, 60 h; at 10 µM; stronger effect = lower value
[12] = viability of PTEN-null HCT116 cells – cell-based, HCT116 clonal line, CellTiter-Glo, pilot screen (AID 824;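 active = viability at or below 27.92% in each of two runs, the all-compound median minus 4 SD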;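 note: 0% = 20 µM Hyamine control and 100% = vehicle cell control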); settings: HCT116 PTEN-deleted viability, 60 h, at 10 µM, stronger effect = lower value
[13] = RAM pathway blockade in budding yeast – dse1pr::URA3 reporter, 5-FOA selection, pilot screen (AID 869;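 active = inhibition over a set limit, the all-compound mean plus 3 SD, in both replicate runs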;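 note: 0% = DMSO wells with no growth and 100% = 10 µM 1-NA-PP1 with full growth; RAM network block rescues cells from 5-FOA so hits raise OD615 growth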); settings: S. cerevisiae dse1pr::URA3 5-FOA growth, OD615, 2 d; at 10 µM; stronger effect = higher value; strain carries analog-sensitive mutant Cbk1 kinase
[14] = RAM signaling pathway blockade in yeast – S. cerevisiae, Pdr1DBD-CYC8 efflux-inhibited sensitized strain, primary screen (AID 1298;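 active = RAM network inhibition above 8.4% in each of two replicates, 3 SD over the compound average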;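 note: 0% = DMSO untreated cells without growth and 100% = 10 µM 1-NA-PP1 full growth; higher means more yeast growth rescued from 5-FOA killing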); settings: S. cerevisiae cbk1-as DSE1-URA3 strain, 5-FOA growth OD615, 2 d; at 50 µM; stronger effect = higher value
[15] = HUVEC growth inhibition – cell-based, human, primary screen (AID 575;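 active = viability at or below 30% in both replicate assays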;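 note: 100% = median of untreated cell wells with 0.1% DMSO on each plate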); settings: HUVEC proliferation, CellTiter-Glo luminescence, 72 h; at 10 µM; stronger effect = lower value
[16] = H69AR cells + 2 uM doxorubicin, measured here: viability with 2 uM doxorubicin, stronger effect = lower value
[17] = H69AR cells, compound alone cytotoxicity

SMILES	viability [1] [%]	Her2 level [2]	viability [3]	viability [4]	differential viability (reversal) ([5]; H69AR cells + 2 uM doxorubicin)	viability [5, 16] [%]	viability [5, 17] [%]	inhibition [6]	inhibition [7]	growth inhibition [8]	growth inhibition [9]	viability increase [10]	viability [11]	viability [12]	inhibition [13]	RAM network inhibition [14]	viability [15]
CC(=O)n1cc(-c2ccncc2)c2ccccc21	94	108% (inactive)	94% (inactive)	85.3% (inactive)	6.14% (inactive)	79.2	85.3	-7.2% (inactive)	-3% (inactive)	-5.77% (inactive)	-1.47% (inactive)	-3.7% (inactive)	86.7% (inactive)	82.6% (inactive)	0.135% (inactive)	0.27% (inactive)	
C/C=C/COC(=O)c1[nH]c2c(c1C)C(=O)CC(c1ccco1)C2 (stereo not given)	80.5	62% (inactive)	80.5% (inactive)	24.4% (active)	-15.9% (inactive)	40.2	24.4	-2.67% (inactive)	-3.28% (inactive)	-4.97% (inactive)	-2.88% (inactive)	-4.93% (inactive)	16.6% (active)	19.8% (active)	0.985% (inactive)	0.51% (inactive)	
CCOC(=O)CSC1=C(C#N)C(c2ccc(C)o2)CC(=O)N1 (stereo not given)	98.5	83.5% (inactive)	98.5% (inactive)	26.6% (active)	-21.3% (inactive)	47.9	26.6	-4.4% (inactive)	-0.66% (inactive)	-8.58% (inactive)	7.01% (inactive)	-5.31% (inactive)	13.7% (active)	14.7% (active)	1.17% (inactive)	0.15% (inactive)	
CCCc1cc(=O)oc2cc(C)cc(OC(=O)c3ccco3)c12			97% (inactive)	95.8% (inactive)	9.31% (inactive)	86.5	95.8	-6.93% (inactive)	-7.82% (inactive)	-7.19% (inactive)	-12.2% (inactive)	-1.16% (inactive)	96.7% (inactive)	80.6% (inactive)	3.94% (inactive)	4.75% (inactive)	62.2% (inactive)
Cc1cc(/C=N/n2cnnc2)c(C)n1-c1cccc(Cl)c1	84	92% (inactive)	84% (inactive)	86.4% (inactive)	20.5% (inactive)	65.9	86.4	-5.26% (inactive)	3.83% (inactive)	-2% (inactive)	22.7% (inactive)	-3.15% (inactive)	83.7% (inactive)	73.2% (inactive)	2.75% (inactive)	2.81% (inactive)	
Cc1ccc(C2c3c(oc4ccccc4c3=O)C(=O)N2c2nnc(C(C)C)s2)o1 (stereo not given)	84	61% (inactive)	84% (inactive)	11.2% (active)	-3.47% (inactive)	14.7	11.2	-5.2% (inactive)	3.17% (inactive)	-13.3% (inactive)	-9.87% (inactive)	-3.23% (inactive)	104% (inactive)	98.1% (inactive)	0.83% (inactive)	1.85% (inactive)	
CC(Sc1n[nH]c(=O)[nH]c1=O)C(=O)OCc1ccccc1 (stereo not given)			94% (inactive)	99.9% (inactive)	11.6% (inactive)	88.3	99.9	-5.6% (inactive)	-0.18% (inactive)	-21.9% (inactive)	-8.41% (inactive)	0.49% (inactive)	103% (inactive)	98.5% (inactive)	1.66% (inactive)	5.73% (inactive)	116% (inactive)
CCOC(=O)C1=C(CS(=O)(=O)c2ccc(F)c(C)c2)NC(=O)NC1c1ccc(O)c(O)c1 (stereo not given)			112% (inactive)	92.6% (inactive)	9.16% (inactive)	83.4	92.6	-4.13% (inactive)	-7.54% (inactive)	0.775% (inactive)	-9.4% (inactive)	-1.64% (inactive)	99.1% (inactive)	94.8% (inactive)	-0.51% (inactive)	1.66% (inactive)	85.2% (inactive)
COc1cc(-c2nc(-c3ccncc3)no2)cc(OC)c1OC			100% (inactive)	89.1% (inactive)	1.12% (inactive)	88	89.1	-5.87% (inactive)	-2.18% (inactive)	-1.17% (inactive)	11.1% (inactive)	-2.77% (inactive)	103% (inactive)	99.3% (inactive)	2.17% (inactive)	3.72% (inactive)	101% (inactive)
O=C(Cn1c(=O)sc2ccccc21)NCCOc1ccccc1F			102% (inactive)	99.4% (inactive)	13.6% (inactive)	85.8	99.4	-1.82% (inactive)	-6.23% (inactive)	7.09% (inactive)	11.1% (inactive)	-0.76% (inactive)	108% (inactive)	98.4% (inactive)	1.38% (inactive)	10.5% (inactive)	108% (inactive)
O=C(c1ccc2snnc2c1)N1CCOCC1			101% (inactive)	102% (inactive)	12.8% (inactive)	88.9	102	-1.73% (inactive)	-0.55% (inactive)	0.235% (inactive)	-15.9% (inactive)	0.28% (inactive)	102% (inactive)	99.4% (inactive)	1.69% (inactive)	1.07% (inactive)	90.2% (inactive)
Cn1c(CSc2nc3ccccc3s2)nnc1SCC(=O)NCCN1CCOCC1			75% (inactive)	98.5% (inactive)	-3.51% (inactive)	102	98.5	2.67% (inactive)	10% (inactive)	7.95% (inactive)	32.4% (inactive)	-3.43% (inactive)	92.9% (inactive)	86.7% (inactive)	0.27% (inactive)	3.17% (inactive)	97.6% (inactive)
CC12CCC(C(=O)N3CCN(C(=O)C45CCC(C)(C(=O)O4)C5(C)C)CC3)(OC1=O)C2(C)C			109% (inactive)	105% (inactive)	20.1% (inactive)	84.7	105	-3.47% (inactive)	-7.64% (inactive)	-17% (inactive)	-7.99% (inactive)	-0.17% (inactive)	102% (inactive)	94.1% (inactive)	1.42% (inactive)	0.26% (inactive)	97.5% (inactive)
Clc1c(CSc2nc3ccccc3o2)nc2sccn12			116% (inactive)	92.9% (inactive)	13.2% (inactive)	79.8	92.9	-1.04% (inactive)	2.95% (inactive)	-13.5% (inactive)	-9.04% (inactive)	-6.43% (inactive)	77.3% (inactive)	81% (inactive)	-0.115% (inactive)	-0.26% (inactive)	82% (inactive)
O=C(C1CC1)N1CCc2cc(Br)cc(S(=O)(=O)N3CCOCC3)c21			98% (inactive)	90.6% (inactive)	10.4% (inactive)	80.1	90.6	-7.95% (inactive)	1.11% (inactive)	-11.8% (inactive)	-12.8% (inactive)	-5.31% (inactive)	91.9% (inactive)	83.2% (inactive)	1.35% (inactive)	2.33% (inactive)	88.5% (inactive)
C#CCOC(=O)C1C2C=CC(C2)C1C(=O)O (stereo not given)			86% (inactive)	93.6% (inactive)	11.9% (inactive)	81.7	93.6	-6.27% (inactive)	1.45% (inactive)	2.87% (inactive)	-1.21% (inactive)	0.51% (inactive)	103% (inactive)	96.8% (inactive)	-0.215% (inactive)	2.5% (inactive)	109% (inactive)
Cc1cccc(N(CC(=O)N2CCCC2)S(=O)(=O)c2ccccc2)c1C			106% (inactive)	88.5% (inactive)	-0.32% (inactive)	88.8	88.5	-2.27% (inactive)	1.82% (inactive)	-1.1% (inactive)	4.24% (inactive)	-1.18% (inactive)	93.9% (inactive)	93.6% (inactive)	2.05% (inactive)	3.22% (inactive)	112% (inactive)
COCc1cc(C)nc(Nc2ccc(C)cc2C)c1C#N			70% (inactive)	104% (inactive)	9.25% (inactive)	95.1	104	-2.43% (inactive)	2.46% (inactive)	-9.57% (inactive)	-2.85% (inactive)	-4.12% (inactive)	97.2% (inactive)	90.6% (inactive)	1.15% (inactive)	0.15% (inactive)	84.8% (inactive)
CC(=O)NCCc1ccc(S(=O)(=O)NCc2ccc3c(c2)OCO3)cc1			91% (inactive)	103% (inactive)	12% (inactive)	91.3	103	-8.27% (inactive)	-6.18% (inactive)	-15.2% (inactive)	-5.52% (inactive)	0.44% (inactive)	96.1% (inactive)	97.1% (inactive)	1.12% (inactive)	1.84% (inactive)	91.9% (inactive)
